IMPase inh = IMPase inhibition in cells; P97697; CHO-M1 cells, IP1 accumulation, HTRF TR-FRET ratio; inhibition (IP1 accumulation), % at 46.1 µM; 120,000 tested, under 10 active; AID 901; active = well fitted curve in the direction sought with a large enough effect in the signal ratio, not every such curve was filed as active; inconclusive = small, poorly fitted or top-dose-only effect, or a change in a side signal; inactive = no such curve, though single readings can be large or run the other way; the % refers to the signal ratio;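 also: cells stimulated with carbachol in lithium chloride buffer; plate controls were DMSO basal wells for no effect and reference inhibitor wells for full effect; higher means more IMPase inhibition seen as more IP1 and lower FRET ratio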
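Carbachol-driven Gq signalling in CHO-M1 cells (2000/well) generates IP1. Compounds that block IMPase raise IP1 and so reduce the FRET signal from Eu-anti-IP1 and d2-IP1 after a 10 min room-temperature lysis.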
p53ts 39C tox = cytotoxicity in p53ts cells at nonpermissive temperature. H1299-p53A138V viability at 39C, ATP luminescence, 24 h. Potency, µM (series often up to 46.1 µM), inactives show at the top dose activity change, negative = cell killing, hits mostly cytotoxic. 1.5% of 130,000 active. AID 902; also: potency is read from the fitted curve at half-maximal effect; % is scaled to controls: 0 for no effect and ±100 for the full control effect; nearly all actives have a fitted effect of over 55% in size
IkB sig inh = IkB pathway inhibition in ABC-DLBCL cells; ABC-DLBCL IkBa-CBG/CBR dual luciferase ratio, 4 h; response scale: scaled: untreated 0%, proteasome inhibitor 100%; Potency, µM (series often up to 57.1 µM), for inactives: at the highest dose IkBa stabilization activation; 0.04% of 110,000 active; active = well fitted curve in the direction sought with a large enough effect in the signal ratio, not every such curve was filed as active; inconclusive = small, poorly fitted or top-dose-only effect, or a change in a side signal; the % refers to the signal ratio;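 also: potency is read from the fitted curve at half-maximal effect; the direction sought is a rising ratio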
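In this assay, an IκBα–CBG68 fusion accumulates when IKK-driven degradation is blocked; native CBR normalizes for cell number. OCI-Ly3 cells were treated 4 h with compound and doxycycline, then green and red light read after Chroma-Glo addition.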
p53ts 32C tox = cytotoxicity in p53ts cells at permissive temperature; H1299-p53A138V at 32C, ATP luminescence viability, 24 h; Potency, µM (doses to about 46.1 µM), for the others: top-dose activity change, negative = cytotoxicity, hits mostly cytotoxic; AID 924; 0.93% of 130,000 active;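 also: potency is read from the fitted curve at half-maximal effect; 0% = DMSO and -100% = full killing by reference compound; nearly all actives have a fitted effect of over 55% in size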
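Viability by ATPlite luminescence after 24 h compound treatment (up to 46 uM) at the permissive 32C. Cells are H1299 carrying p53 A138V. Scale runs from DMSO basal to 100 uM tamoxifen as full kill; AC50 from Hill fits.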
FLuc inh = blocks Photinus pyralis firefly luciferase activity | Potency, µM (titrated, usually from 57.1 µM), without a hit: at the highest dose activity change, negative = inhibition, actives largely listed as inhibitors | 2.2% of 72,000 active | purified firefly luciferase, luminescence, 8 min | P08659; also: potency is read from the fitted curve at half-maximal effect; % is scaled to controls: 0 for no effect and ±100 for the full control effect; nearly all actives have a fitted effect of over 40% in size
Target sequence (P08659 whole entry, looked up): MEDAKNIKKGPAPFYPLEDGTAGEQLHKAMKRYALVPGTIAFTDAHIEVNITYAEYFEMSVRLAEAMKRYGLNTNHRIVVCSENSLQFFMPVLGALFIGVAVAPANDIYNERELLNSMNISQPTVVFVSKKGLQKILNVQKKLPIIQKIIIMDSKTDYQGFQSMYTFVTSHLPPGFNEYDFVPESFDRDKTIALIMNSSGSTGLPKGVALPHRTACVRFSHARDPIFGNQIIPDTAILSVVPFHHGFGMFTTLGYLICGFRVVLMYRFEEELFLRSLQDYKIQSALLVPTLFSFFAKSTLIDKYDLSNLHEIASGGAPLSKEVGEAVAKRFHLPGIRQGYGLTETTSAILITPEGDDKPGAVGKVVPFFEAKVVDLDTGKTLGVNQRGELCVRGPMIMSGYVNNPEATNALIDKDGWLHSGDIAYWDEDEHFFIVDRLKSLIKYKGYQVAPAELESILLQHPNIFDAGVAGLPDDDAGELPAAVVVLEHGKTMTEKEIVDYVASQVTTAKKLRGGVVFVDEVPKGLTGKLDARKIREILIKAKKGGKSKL
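qHTS concentration-response profiling: light output of P. pyralis luciferase with luciferin and 10 uM ATP, imidazole buffer pH 7.2. Read by luminescence after 8-min room-temperature incubation.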
Hsp90 Hop PPI = changes Hsp90-Hop TPR2A binding signal, up or down | AlphaScreen TPR2A-His6 binding biotin-Hsp90 C-terminal peptide | Potency, µM (titrated, usually from 57 µM), without a hit: at the top dose activity change, negative = inhibition | 0.44% of 71,000 active | AID 595; active = well fitted curve in either direction with a large enough effect; inconclusive = small, poorly fitted or top-dose-only effect, or another doubt; also: potency is read from the fitted curve at half-maximal effect; % is scaled to controls: 0 for no effect and ±100 for the full control effect
An asterisk follows results filed as active; ? = inconclusive; · = not tested or not shown; ! = not active in a repeat; [ ] = remark or other dose. The entries come from a sample that favours hits as a whole. Unless noted, calls follow the shape of the dose curve; as a rule, active = well fitted curve in the direction sought with a large enough effect; inconclusive = small, poorly fitted or top-dose-only effect, or another doubt; inactive = no such curve, though single readings can be large; an effect the other way counts as inactive or inconclusive.

SMILES	IMPase inh	p53ts 39C tox	IkB sig inh	p53ts 32C tox	FLuc inh	Hsp90 Hop PPI
Cc1cnc(C(=O)Nc2ccc3c(c2)CCC3)cn1	-9	?	0%	?	16µM*	-1%
CC(C)n1c(-c2ccc(N(C)C)cc2)nc2ccccc21	-6	?	?	?	13µM*	-20%
CCOC(=O)c1sc(NC(=S)NC(=O)C2CCCC2)cc1C	-11	·	·	·	·	·
O=C(Nc1ccc2c(c1)CCC2)c1cnccn1	0	-26%	0%	?	25µM*	-9%
Oc1ccccc1-c1cc(-c2ccccc2Cl)[nH]n1	8	-26%	?	-14%	13µM*	2%
CN(C)CN1CSC(=S)N(CN(C)C)C1	·	-5%[9.22 µM]	1%[11.4 µM]	-7%[9.22 µM]	0%[11.4 µM]	-2%[11 µM]
COc1ccc(OC)c(CCNC(=O)Cn2sc3nc(C)cc(C)c3c2=O)c1	7	16%	?	-13%	10µM*	-12%
Cc1nnc(Sc2nc(Sc3nnc(C)s3)nc(N3CCN(C)CC3)n2)s1	·	4µM*	7.9µM*	20µM*	3%	-1%
O=S(=O)(NCCc1cn2ccsc2n1)c1ccc(Cl)cc1	·	-23%	4%	-3%	·	·
O=C(Nc1ccc(C(=O)Oc2ccccc2)c(O)c1)c1ccco1	19	1%	11%	-6%	25µM*	-4%
CCOc1ncccc1C(=O)OCC(=O)c1cc(C)n(Cc2ccco2)c1C	12	-18%	?	13µM*	13µM*	-4%
CCCC(=O)Oc1c(Sc2ccc(Cl)cc2)c(C)nn1-c1ccccc1	·	4%	?	?	·	·
c1csc(-c2nc3ccccc3[nH]2)c1	-12	-15%	2%	-21%	?	-2%
Cc1cn2c(=O)cc(COC(=O)c3cccc(NC(=O)C(C)Oc4ccccc4)c3)nc2s1 (stereo not given)	·	0%	?	0%	·	·
CCCC(=O)Nc1cnc(NC(=O)c2cccc(F)c2)cc1C	-3	?	8%	?	25µM*	-4%
CN(C)c1ncc2nc(-c3ccccc3)c(=O)n(C)c2n1	·	?	-3%[11.4 µM]	?	-25%[11.4 µM]	13µM*
O=C(CSc1nnnn1-c1ccc(Cl)cc1)NC(=O)Nc1ccc2c(c1)OCCO2	16	-20%	1%	-7%	2.5µM*	-1%
Cc1ccc(O)c(N=Nc2ccccc2)n1	16	13µM*	1%	20µM*	13µM*!	-14%
CCOC(=O)c1sc(NC(=O)c2c(C)nn(Cc3ccccc3)c2C)cc1C	4	11%	?	24%	5µM*	3%
CC(C)c1ccc(-c2nnn(CCC(=O)O)n2)cc1	-1	?	?	10µM*	?	-2%
CC(=O)c1c(C)[nH]c(C(=O)Nc2ccc(C)cn2)c1C	1	5µM*	0%	2.5µM*	2.5µM*	-4%
O=S(=O)(Nc1cccc(-c2ccc(N3CCCC3)nn2)c1)c1ccc(F)cc1F	·	38%	1%	-17%	·	·
COc1ccc(-c2cc(C(=O)N/N=C\c3cc(OC)c(OC)c(OC)c3)[nH]n2)cc1	·	-23%	·	-24%	·	·
COc1ccc(C(=O)n2nc(-c3ccco3)nc2NCc2cccs2)cc1OC	·	-23%	-3%	-7%	·	·
c1ccc2c(NC3CCNCC3)nc(-c3ccoc3)nc2c1	·	1%	0%[11.4 µM]	2%	-1%[2.29 µM]	-10%
SMILES	IMPase inh	p53ts 39C tox	IkB sig inh	p53ts 32C tox	FLuc inh	Hsp90 Hop PPI
Cc1ccc(NC(=O)c2noc3c2CCCCC3)cc1C	-17	-12%	?	-12%	?	-1%
Cc1cccc(CNC(=O)c2cccc(NC(=O)N3CCSc4ncccc43)c2)c1	·	-18%	?	-4%	·	·
CCS(=O)(=O)N1CCc2cc(C(=O)NC(C)c3ccccc3)ccc21 (stereo not given)	·	-6%	?	0%	·	·
Cc1ccc2nc(Nc3ccc4[nH]c(=O)[nH]c4c3)c(-n3nc(C)cc3C)nc2c1	-6	?	-12%	?	4µM*	-9%
Clc1ccc2c(c1)C1OCCC1C(c1ccco1)N2 (stereo not given)	-10	10µM*	?	7.9µM*	16µM*	?
Cc1nnc(SC(C)C(=O)Nc2ccc3c(c2)OCCO3)s1 (stereo not given)	7	3%	0%	-1%	-4%	-1%
Cc1nnc(NC(=O)Nc2cccc(Cl)c2)s1	17	0%	3%	-10%	-30%	-4%
CC(C)(CCc1nc2ccccc2[nH]1)C(=O)O	·	2%[9.22 µM]	-1%[11.4 µM]	0%[9.22 µM]	0%[11.4 µM]	-1%[11 µM]
Cc1oc2ccc(O)c(CN3CCCCCC3)c2c1C(=O)Nc1cccc(C(F)(F)F)c1	·	16µM*	3%	-29%	·	·
Cc1ccccc1Nc1c(-c2ccc(N3CCOCC3)cc2)nc2ccc(Cl)cn12	-7	10µM*	?	?	·	·
COc1ccc(/C=C/C(=O)Nc2ccc3nc4c(c(Nc5ccccc5OC)c3c2)CCCC4)cc1	·	-7%	?	-8%	·	·
CCCN(CCC)CCNC(=O)C1CCN(c2nc3ccc(CC)cc3s2)CC1	·	?	?	13µM*	·	·
COc1ccc(-c2cc(C(=O)NCCc3ccccc3)c3c(-c4ccccc4)[nH]nc3n2)cc1OC	·	13µM*	8%	?	·	·
CC(C)NC(=O)CSc1cn(CC(=O)N2CCCCCC2)c2ccccc12	·	-3%	?	1%	·	·
CC(=O)c1ccc(N2C(=O)Nc3ccccc3S2(=O)=O)cc1	·	-27%	0%	-1%	·	·
Cc1ccc(-c2noc(-c3cccs3)n2)cc1	5	-17%	2%	?	7.9µM*	30%
Cc1cc(NC(=O)c2ccccc2)ncc1NC(=O)c1ccco1	3	?	3%	?	25µM*	-1%
CC(=O)Nc1ccc2c(c1)OCCOCCOc1cc(NC(C)=O)ccc1OCCOCCOCCO2	2	·	·	·	·	·
O=C(/C=C/Nc1ccccc1)c1ccccc1	-2	·	·	·	·	·
COc1ccc(C(=O)c2oc3ccc(OC)cc3c2N)cc1	-14	-11%	-2%	-1%	10µM*	18%
COc1cc(OC)c(NC(=O)Nc2ccccc2OCc2cc(=O)n3cc(C)ccc3n2)cc1Cl	·	-21%	?	-3%	·	·
CCn1c(C(=O)N2CCCC(C(=O)NCCCOC)C2)cc2sccc21 (stereo not given)	·	-5%	-1%	11%	·	·
Cc1ccc2nc(-c3ccc(N4CCOCC4)cc3)c(Nc3ccccc3C)n2c1	-26	?	?	13µM*	·	·
